AMPAR-TARP mod – modulates AMPAR-stargazin complexes; 3.5% of 40,000 active; AID 1259245; calls only at 30 µM; HEK293 GluA2+stargazin, membrane potential dye (FDSS), glutamate EC50; hits were called plate by plate, in both directions;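 active = any of four per-well response measures lying three or more SD from its plate-wide compound average, in either direction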
GIRK2 act – GIRK2 channel activators by thallium flux | 34,000 tested, under 10 active | P48051 | AID 1259324 | HEK293 GIRK2/NPY4 cells, thallium flux fluorescence | activation (% efficacy), % for hits at 37.5 µM;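 active = primary screen hit, no activity in plain HEK293 cells, and in GIRK2-only cells above 5% efficacy rising with concentration; inactive = the rest, including fluorescent compounds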;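 also: efficacy is normalized control-subtracted fluorescence 15 s after thallium addition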
Target sequence (P48051 whole entry, looked up): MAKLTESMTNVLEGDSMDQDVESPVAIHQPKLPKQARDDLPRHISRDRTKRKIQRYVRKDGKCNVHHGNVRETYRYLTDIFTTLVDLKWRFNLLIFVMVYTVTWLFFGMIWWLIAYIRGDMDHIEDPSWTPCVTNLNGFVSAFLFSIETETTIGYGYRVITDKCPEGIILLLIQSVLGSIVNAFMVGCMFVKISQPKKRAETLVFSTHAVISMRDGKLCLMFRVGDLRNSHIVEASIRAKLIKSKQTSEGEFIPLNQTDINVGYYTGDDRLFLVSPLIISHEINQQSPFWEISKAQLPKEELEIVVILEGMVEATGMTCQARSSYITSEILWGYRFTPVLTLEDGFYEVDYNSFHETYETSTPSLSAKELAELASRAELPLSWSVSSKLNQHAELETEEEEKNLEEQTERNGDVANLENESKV
An asterisk follows results filed as active; i = inactive; · = not tested or not shown; + = active, no number; [ ] = remark or other dose. The entries come from a sample that favours hits as a whole.

SMILES	AMPAR-TARP mod	GIRK2 act
CCOc1cc(C(=O)Nc2nnc(-c3cc(C)n(C)n3)o2)cc(OCC)c1OCC	+	i
O=C(Nc1ccc(Cl)c(Cl)c1)Nc1ccc2cn[nH]c2c1	i	i
CC(C)Sc1ccc(CC(=O)N2CCC(c3nnc(C(C)C)o3)CC2)cc1	+	i
Cc1cn(C)nc1C(=O)Nc1nc2ccc(S(C)(=O)=O)cc2s1	+	i
O=C(c1cc2ccccc2o1)N1CCC(CNS(=O)(=O)/C=C/c2ccccc2)CC1	i	i
O=C(c1ccco1)N(Cc1ccsc1)Cc1ccccn1	·	i
CCSc1ccccc1C(=O)NCC(O)Cc1ccccc1 (centres undefined)	+	i
COc1ccc(C2NC(=O)NC(C)=C2C(=O)OCc2ccccc2)c(OC)c1 (centres undefined)	+	·
COc1cccc(C(CNC(=O)C2CCCCC2)N2CCOCC2)c1 (centres undefined)	+	·
CCOC(=O)c1ccc(NC(=O)Cc2cc(-c3cc4ccccc4o3)on2)cc1	i	i
COc1cc(Cl)c(C)cc1NC(=O)Cn1nc2c(cc1=O)CCCC2	i	i
CCOC(=O)c1ccc(NC(=O)c2nc(-c3cnccn3)no2)cc1	i	i
CC(C)CCNC(=O)CCCCn1c(=O)c2ccccc2n(CC(=O)NCc2ccccc2)c1=O	+	·
Cc1nn(-c2ccc(F)cc2)c2ncc(C(=O)NCCCn3ccnc3)c(Cl)c12	+	·
O=C(c1ccco1)N1CCc2ccc(NS(=O)(=O)c3ccc(F)c(Cl)c3)cc21	·	i
COc1ccc(OCC(O)Cn2c(N3CCN(C)CC3)nc3c2c(=O)n(C)c(=O)n3C)cc1 (centres undefined)	+	·
CCOc1ccc2ccccc2c1C(=O)NCCOc1ccccc1	+	i
NC(=O)c1ccc(NC(=O)C(=O)N2CCN(c3cccc(Cl)c3)CC2)cc1	i	·
CCn1c(SCc2nc(-c3ccc(OC)c(OC)c3)no2)nc2ccccc2c1=O	+	·
COc1nn(C)cc1C(=O)Nc1ccc2c(c1)N(C(=O)C1CC1)CC2	+	i
O=C(Nc1ccc2c(c1)N(C(=O)C1CCCC1)CC2)c1c(F)cccc1Cl	·	i
CCOC(=O)N1CCN(C(=O)CSc2ccnc3c2c(=O)n(C)c(=O)n3C)CC1	+	·
CC(C)S(=O)(=O)c1ccc(C(=O)Nc2nc(-c3nc4ccccc4s3)cs2)cc1	i	i
CCc1ccc(S(=O)(=O)Nc2ccc3c(c2)N(C(=O)C2CCCC2)CC3)s1	i	i
O=C(N(CCc1ccccc1)Cc1ccccn1)C12CC3CC(CC(C3)C1)C2	+	i
SMILES	AMPAR-TARP mod	GIRK2 act
O=C(Nc1nc2ncccc2cc1-c1ccccc1)C1CCCC1	i	i
COc1ccc(NS(=O)(=O)c2cccc([N+](=O)[O-])c2)cc1	i	·
COc1ccc(C(=O)Nc2sc3c(c2-c2nc4ccccc4s2)CCCC3)cc1	i	·
CCOCCn1c(CNC(=O)c2ccccc2)nc2ccccc21	i	i
CC(C)c1nnc(C2CCN(C(=O)Cc3cccs3)CC2)o1	i	i
O=C(CN1CC(c2nc(-c3cccc(C(F)(F)F)c3)no2)C1)Nc1cccnc1	·	i
CCCCc1cnc2c(c1SCC(=O)Nc1cccc([N+](=O)[O-])c1)c(=O)n(C)c(=O)n2C	i	i
CC1CCN(c2ccc(N3CCN(C(=O)c4cccs4)CC3)nn2)CC1	i	i
Cc1cc(C)c2sc(NC(=O)/C=C\c3ccccc3)nc2n1	+	i
Cc1cc(C)c2c(n1)nn1c(N3CCN(CCOc4ccc(Cl)cc4)CC3)cc(C)nc21	i	·
O=C(c1cc2ccccc2[nH]1)N1CCC(Cn2cnc3ccccc32)CC1	i	i
COc1ccc(C)cc1NC(=O)NCCNc1cc(-n2ccnc2C)nc(C)n1	i	i
COC(=O)c1cccc(NS(=O)(=O)c2ccc(F)cc2)c1C	i	·
COc1cc2[nH]c(=O)n(CCCCC(=O)N3CCN(c4cccc(C)c4)CC3)c(=O)c2cc1OC	i	·
O=C(CS(=O)(=O)c1ccc(Cl)s1)Nc1ccc(Oc2ccccc2)cc1	i	i
CNC(=O)C(=O)Nc1ccc(N2CCCS2(=O)=O)cc1	i	·
Cc1ccc(S(=O)(=O)c2nc(-c3ccco3)oc2NCc2cccnc2)cc1	i	i
Cc1nc(Sc2nc(C)nc3sc4c(c23)CCC4)c2c3c(sc2n1)CCC3	i	·
COc1ccc(CC(=O)Nc2ccc3c(c2)N(C(=O)C2CC2)CC3)cc1OC	i	i
Cn1nccc1C(=O)Nc1cccc2c1C(=O)NC2=O	·	i
Cc1cccnc1NC(=O)c1ccc(=O)n(Cc2cccc([N+](=O)[O-])c2)c1	+	i
Cc1noc(C2CN(S(=O)(=O)c3cccs3)C2)n1	i	i
Cc1[nH]c(=O)nc(SCC(=O)NC2CCCC2)c1C#N	i	i
O=c1c2c3c(sc2ncn1/N=C/c1cccnc1)CCC3	+	·
C=C(C)Cn1c(N/N=C/c2cccc(OC)c2O)nc2c1c(=O)n(C)c(=O)n2C	i	·

Bioassay records: PubChem BioAssay, several laboratories
